Measurements from PubChem BioAssay AID1345085 (National Center for Advancing Translational Sciences (NCATS), 2018).
Inconclusive results are not listed. Calls of active or inactive are those of the source. Calls follow the shape of the dose curve; as a rule, active = well fitted cell-killing curve with a large enough effect; inconclusive = small, poorly fitted or top-dose-only effect, or effect the other way; inactive = no such curve, though single readings can be large or run the other way.

test system: JEG-3; test: Confirmatory qHTS for gynecologic anti-cancer compounds from libraries of approved drugs and bioactive compounds; settings: gynecologic cancer cell panel viability, ATPlite luminescence, 48 h; series mostly up to 57.6 µM; also: nearly all actives have a fitted effect of over 55% in size
Source text: National Center for Advancing Translational Sciences [NCATS] Assay Overview: Chemotherapeutic drug responses vary from cancer to cancer and from patient to patient. These variations could be caused by a number of factors including patient genomic background, tumor mutations, tumor heterogeneity, and aspects of drug treatment. Chemotherapeutic drug resistance is also a common issue and can lead to ineffective treatment and patient death. Here we have profiled the cell killing effects of thousands of compounds to characterize the responses in three gynecological cancers, identify cancer-selective compounds, and understand the diversity of responses to these compounds from pan-cancer suppressors to single cell line selective compounds. In this assay, we screened a 7,914 compound drug library that included approved drug and bioactive compounds in six ovarian, three cervical, and two placental cancer cell lines using the ATPlite assay for cell viability. ATPlite is a luminescence based assay reliant on the conversion of a luciferase substrate to light in the presence of ATP. As a cytotoxic compound will suppress growth and decrease the number of cells, the concentration of ATP will decrease, and less light signal will be detected in the well. Hits were selected from the primary screen for follow-up confirmation. For the confirmation screens, the ovarian cancer cell lines included CAOV-3, SK-OV-3, SW 626, ES-2, PA-1, and TOV-21G. The cervical cancer cell lines included HeLa, Ca Ski, and C-33 A. The placental cancer cell lines included JEG-3 and JAR. HEK 293T cells were used as the control cell line to determine the selectivity index. The ATPlite assay was used to determine the IC50 values.
Assay Protocol Summary: 1,000 cells in 4 uL of media were dispensed into white, solid bottom 1536-well plates using a Multidrop Combi (Thermo Scientific). The Assay plates were incubated for 16 hours at 37 C with 5% CO2 in assay plates, followed by the addition of 23 nL of DMSO or drug dissolved in DMSO. . Each compound was assayed in 11 concentrations (1:3 dilution) from 57.5 uM to 0.977 nM, using the automated Wako 1536 Pin Tool workstation and incubated at 37 C with 5% CO2 48 hours. 4 uL of ATPlite, the ATP monitoring reagent, was then added to the each well of the assay plates using the Multidrop Combi reagent dispenser followed by incubation for 15 minutes at room temperature. The resulting luminescence was measured using the ViewLux plate reader.
Potency is read from the fitted curve at half-maximal effect.

| Structure (SMILES) | Potency |
| --- | --- |
| C/C=C(/C)C(=O)O[C@H]1C(C)=C2[C@H]([C@@H]1OC(=O)CCCCCCC)[C@@](C)(OC(C)=O)C[C@H](OC(=O)CCC)[C@@]1(O)[C@H]2OC(=O)[C@@]1(C)O | 54.4 nM (active) |
| CCC(=O)O[C@H]1CC[C@H]2[C@@H]3CCC4=CC(=O)CC[C@]4(C)[C@H]3CC[C@]12C | inactive |
| O=C(O)Cc1ccccc1 | inactive |
| CCOc1ccccc1-n1c(C(C)N2CCN(C(=O)COc3ccc(Cl)cc3)CC2)nc2ccccc2c1=O (centres undefined) | 10900 nM (active) |
| C=C(C)[C@H]1Cc2c(ccc3c2O[C@@H]2COc4cc(OC)c(OC)cc4[C@@H]2C3=O)O1 | 27.3 nM (active) |
| C[C@]12CC[C@H]3[C@@H](CCC4=CC(=O)CC[C@@H]43)[C@@H]1CC[C@@H]2OC(=O)CCc1ccccc1 | inactive |
| CCN1CCN(C(=O)Cc2ccc(Nc3ncc(F)c(Nc4ccc(C(=O)Nc5ccccc5Cl)cc4)n3)cc2)CC1 | inactive |
| C[C@H]1CCC/C=C/C2C[C@H](O)C[C@H]2[C@H](O)/C=C/C(=O)O1 (some centres undefined) | 344 nM (active) |
| Cc1sc2c(c1C)C(c1ccc(Cl)cc1)=NC(CC(=O)OC(C)(C)C)c1nnc(C)n1-2 (centres undefined) | 1930 nM (active) |
